# Test results reported in paper PMC5540273 (PLoS ONE, 2017).
# What was measured:
# Conditions in all cases: concentration: 1 μM,replicates: in singlicate; n = 1
# NEK11 = tested on: NEK11
# NEK1 = tested on: NEK1
# NEK2 = tested on: NEK2
# NEK3 = tested on: NEK3
# NEK4 = tested on: NEK4
# NEK5 = tested on: NEK5
# NEK6 = tested on: NEK6
# NEK7 = tested on: NEK7
# NEK9 = tested on: NEK9
# NIK = tested on: T1, NIK
# T1 construct: gene MAP3K14
# NIM1 = tested on: T2, NIM1
# T2 construct: gene MGC42105
# NLK = tested on: NLK
# OSR1 = tested on: T3, OSR1
# T3 construct: gene OXSR1
# PAK1 = tested on: PAK1
# PAK2 = tested on: PAK2
# PAK3 = tested on: PAK3
# PAK4 = tested on: PAK4
# PAK6 = tested on: PAK6
# PAK7 = tested on: PAK7
# PCTK1 = tested on: T4, PCTK1
# T4 construct: gene CDK16
# 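Note: KINOMEscan kinase panel screen.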
SMILES,%Inh (NEK11) [%],%Inh (NEK1) [%],%Inh (NEK2) [%],%Inh (NEK3) [%],%Inh (NEK4) [%],%Inh (NEK5) [%],%Inh (NEK6) [%],%Inh (NEK7) [%],%Inh (NEK9) [%],%Inh (NIK) [%],%Inh (NIM1) [%],%Inh (NLK) [%],%Inh (OSR1) [%],%Inh (PAK1) [%],%Inh (PAK2) [%],%Inh (PAK3) [%],%Inh (PAK4) [%],%Inh (PAK6) [%],%Inh (PAK7) [%],%Inh (PCTK1) [%]
Cc1ccc(Nc2ccnc(Nc3ccc4c(c3)CS(=O)(=O)C4)n2)cc1O.Cl [GW579362],5,31,17,46,3,70,0,23,27,27,17,97.5,46,26,29,20,0,28,56,17
c1ccc(Oc2ccc(Nc3ccnc4ccc(-c5ccccn5)cc34)cc2)cc1 [GW407034],0,0,0,9,28,0,1,0,0,9,17,13,57,20,11,0,0,0,7,8
Cl.c1ccc(Oc2ccc(Nc3ccnc4cc(-c5ccc(CN6CCNCC6)o5)ccc34)cc2)nc1 [GW567142],0,0,6,2,0,0,0,5,17,7,0,15,0,7,0,0,0,0,0,1
Cc1cccc2c(-c3ccncc3)c(-c3ccc(F)cc3)nn12.Cl [GW461487],4,0,0,0,0,16,0,0,15,10,10,65,0,24,8,100,0,0,0,0
O=C(Nc1cccc(C(F)(F)F)c1)c1cccc(Oc2ccc3nccn3n2)c1,52,0,0,17,0,12,2,0,0,36,44,0,0,0,0,20,8,1,0,21
Cc1ccc(C(=O)Nc2ccc(Oc3ccc4nc(NC(=O)C5CC5)cn4c3)c(F)c2)c(=O)n1-c1ccccc1,0,0,5,0,0,0,0,0,0,0,0,7,0,0,2,12,0,8,0,0
Cc1nnc(-c2ccc3occ(-c4ccc(S(C)=O)cc4)c3n2)o1 (centres unmarked),0,0,0,23,0,0,0,0,0,0,0,55,0,4,0,0,0,3,0,0
OCCn1cc(-c2cnc3nnn(Cc4ccc5ncccc5c4)c3n2)cn1,0,0,6,32,0,0,0,8,0,15,0,0,0,6,13,0,11,0,0,0
CN1CCN(CCCNc2nccc(-c3c(-c4ccc(F)cc4)nn4cc(C(N)=O)ccc34)n2)CC1 [GW622475],0,0,8,6,10,15,0,25,41,5,9,70,19,26,22,34,0,7,24,6
Cn1ccc2ncnc(Oc3ccc(NC(=O)Nc4cc(C(C)(C)C)on4)c(Cl)c3)c21,0,0,17,21,3,0,0,0,3,0,0,67,20,20,23,46,8,1,0,27
CS(=O)(=O)Nc1ccc(-c2ccnc3[nH]ccc23)cc1 [GSK993273],17,15,0,4,16,2,0,10,14,22,13,30,41,26,27,51,0,11,3,15
Cn1ccc2ncnc(Oc3ccc(NC(=O)Nc4cccc(C(F)(F)F)c4)c(Cl)c3)c21,0,0,0,9,0,0,9,0,0,7,0,25,0,10,17,21,15,1,1,0
O=C(Nc1n[nH]c2cc(-c3ccco3)ccc12)C1CC1 [SB-737447],24,6,0,28,7,0,0,0,0,0,0,4,12,0,48,0,1,0,8,36
CCOC(=O)N1CCC(n2cnc(-c3ccc(F)cc3)c2-c2ccnc(N)n2)CC1 [SB-219952],20,0,0,21,15,26,0,31,23,0,31,92.7,1,3,26,9,28,6,11,0
CC(=O)Nc1ccc(-c2cc3ncnc(SCC(=O)O)c3s2)cc1,0,0,1,12,6,0,4,1,5,11,0,0,7,0,0,0,0,0,8,28
Cn1ccc2ncnc(Oc3ccc(NC(=O)Nc4cccc(C(F)(F)F)c4)c(F)c3)c21,0,0,15,17,0,7,27,0,0,0,0,18,0,14,12,0,6,0,0,0
C[C@@H]1CCN(C(=O)N2CCCC2)C[C@@H]1N(C)c1ncnc2[nH]ccc12,0,4,0,39,5,0,8,0,0,0,18,0,11,0,0,25,0,0,3,5

SMILES,%Inh (NEK11) [%],%Inh (NEK1) [%],%Inh (NEK2) [%],%Inh (NEK3) [%],%Inh (NEK4) [%],%Inh (NEK5) [%],%Inh (NEK6) [%],%Inh (NEK7) [%],%Inh (NEK9) [%],%Inh (NIK) [%],%Inh (NIM1) [%],%Inh (NLK) [%],%Inh (OSR1) [%],%Inh (PAK1) [%],%Inh (PAK2) [%],%Inh (PAK3) [%],%Inh (PAK4) [%],%Inh (PAK6) [%],%Inh (PAK7) [%],%Inh (PCTK1) [%]
COc1cc2nccc(Nc3ccc(Oc4ccccc4)cc3)c2cc1OC.Cl [GI261656],0,0,0,0,0,0,0,0,2,0,5,0,0,0,0,0,0,0,3,0
COC(=O)Nc1nc2cc(Oc3ccc(NC(=O)Nc4cc(C(F)(F)F)ccc4Cl)cc3)ccc2[nH]1.Cl [GW697465],29,0,0,0,3,0,0,0,28,0,26,2,10,36,29,25,0,0,2,0
O=C(NCC1CC1)c1ccc(-c2cc(C(=O)NC3CC3)ccc2F)cc1 [GW810445],0,3,0,0,0,0,0,0,0,0,35,10,0,0,26,12,0,0,4,0
CCN1CCN(CCCC(=O)Nc2n[nH]c3nc(-c4ccc(O)cc4)c(Br)cc23)CC1 [SB-731579],0,0,0,18,0,0,0,5,22,27,3,0,0,0,33,36,61,0,7,56
CN(c1cccc(CNc2nc(Nc3ccc4c(c3)CC(=O)N4)ncc2C(F)(F)F)c1)S(C)(=O)=O,0,0,0,20,0,17,23,0,6,21,0,8,0,15,42,0,11,14,13,0
Cc1n[nH]c2cc(Nc3ccnc(Nc4cccc(CN5CCOCC5)c4)n3)ccc12 [GW682569],17,2,0,20,0,29,0,0,15,0,22,18,0,0,0,0,2,1,20,0
C[C@@H](Oc1cc(-n2cnc3cc(-c4ccncc4)ccc32)sc1C(N)=O)c1ccccc1Cl [GSK479719],0,66,96.5,5,21,82,0,12,62,0,51,0,18,21,22,27,0,5,94.2,1
CN(c1ccc2c(c1)nc(NCc1ccc(F)cc1)n2C)c1ccnc(Nc2ccc(CS(C)(=O)=O)cc2)n1.Cl [GW813244],0,0,0,36,0,0,0,0,21,0,0,0,0,10,35,12,15,0,0,0
CSc1nccc(-c2c(-c3ccc(F)cc3)ncn2CCCN2CCOCC2)n1.Cl [SB-217146],0,0,0,38,0,0,0,8,0,33,0,0,0,3,43,0,10,0,0,0
COC(=O)c1cccc(NC(=O)NC2CCN(c3ccnc(Nc4cc(OC)c(OC)c(OC)c4)n3)C2)c1 (centres unmarked) [GSK1379767],0,52,22,17,0,100,0,37,26,32,40,32,0,10,0,18,5,0,18,0
Cl.Cl.NC[C@H](CC1CCCCC1)NC(=O)c1ccc(-c2ccnc3[nH]ccc23)s1 [GSK1581428],0,–,0,0,14,15,0,1,17,0,14,12,19,22,38,94.8,34,62,68,6
CC(C)S(=O)(=O)N1CCN(Cc2ccc3c(c2)nc(NC(=O)c2ccsc2)n3C[C@H](O)c2ccccc2)CC1 [GW635815],1,0,0,0,9,8,0,0,1,9,20,0,10,22,27,15,44,9,35,0
CCn1c(-c2nonc2N)nc2cncc(CNC3CCNCC3)c21.Cl [SB-747651],11,0,0,15,28,2,0,6,38,13,31,18,4,0,51,45,0,2,0,8
Cl.Nc1n[nH]c2cc(-c3ccccn3)ccc12 [GSK2189892],0,0,0,1,0,0,0,0,3,0,0,0,11,9,2,0,0,2,16,0
COC(=O)c1cccc(NC(=O)NC2CCN(c3ccnc(NCc4ccc(F)cc4)n3)CC2)c1 [GSK1379860],7,0,0,0,6,0,0,4,0,8,15,0,19,0,0,0,0,0,0,8
CS(=O)c1ccc(-c2coc3ccc(-c4n[nH]c(=O)o4)cc23)cc1 (centres unmarked),0,0,0,15,0,0,0,19,0,0,7,11,83,0,36,18,4,5,19,14
